According to PubChem BioAssay AID720519 (National Center for Advancing Translational Sciences (NCATS), 2013):
Inconclusive results are not listed. Activity calls are given as the source filed them. The call rests on the fitted dose curve; in most records, active means well fitted activation curve with a large enough effect; inconclusive means small, poorly fitted or top-dose-only effect; inactive means flat fitted curve, though single readings scatter.

test: qHTS for Inhibitors of Cell Surface uPA Generation: Confirmatory Assay for Cherry-picked Compounds; settings: cell surface uPA activity generation, qHTS confirmation; series mostly up to 115 µM; inhibition: at the top concentration; further: 0% is about no effect
Procedure, shortened: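 RAW 264.7 cells at 4000/well, incubated overnight, then treated with compounds. After 24 h at 37 C, viability was read by ATPlite luminescence. An increase in signal indicates blocked uPA-dependent LF entry.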

Which “inhibition” value does the source give for `Oc1c(N=NC(=S)Nc2ccccc2F)c2ccccc2n1Cc1ccccc1Cl` here?
The value was -0.999% (inactive).

With `O=C(C[C@@H]1C/C=C\C[C@H](Cc2ccc(F)cc2)C(=O)OC[C@H]2CCCN2C1=O)N[C@H](CO)Cc1ccccc1` as the molecule, how does the “inhibition” value read?
Its value is -3.41% (inactive).

Which “inhibition” value does the source give for `Cc1ccc(S(=O)(=O)N2CCN(C(=O)c3n[nH]c(=O)c4ccccc34)CC2)cc1` here?
Its value is -1.76% (inactive).

Which “inhibition” value does the source give for `COc1cccc(C2CC(c3ccc(C)cc3)n3ncnc3N2)c1` (stereo not drawn) here?
The value was 0.338% (inactive).

With `Cc1ccccc1C(=O)Nc1ccccc1N1CCCCC1` as the molecule, how does the “inhibition” value read?
Its value is 0.132% (inactive).

With `COCCN(CCOC)c1nc(-c2ccc(C)cc2)nc2ccccc12` as the molecule, how does the “inhibition” value read?
The value was -3.08% (inactive).

For `Cc1ccc(-n2ncc(C(=O)NC3CC3)c2C2CCN(C(=O)OC(C)(C)C)CC2)cc1`, which “inhibition” value is on record?
The value was -1.31% (inactive).

Which “inhibition” value does the source give for `COc1ccc(C)cc1NC(=O)CSCc1cc(=O)n2c(C)csc2n1` here?
Its value is 0.197% (inactive).

With `CC(=O)c1ccc(OCCCCOc2ccc(C(C)=O)cc2)cc1` as the molecule, how does the “inhibition” value read?
The value was -1.47% (inactive).

For `CC(=O)c1ccc(NC(=O)CN2CCN(c3ccccc3)CC2)cc1`, which “inhibition” value is on record?
Its value is -2.52% (inactive).

Which “inhibition” value does the source give for `Cc1nc(C(=O)N2CCC(n3nccc3NC(=O)Nc3ccccc3Cl)CC2)cs1` here?
The value was -2.57% (inactive).

With `CC(=O)c1c(C)n(-c2ccccc2Br)c2ccc(O)cc12` as the molecule, how does the “inhibition” value read?
The value was -3.45% (inactive).

Which “inhibition” value does the source give for `O=C(CSc1ccc(Cl)cc1)N1CCCC1` here?
Its value is -2.87% (inactive).

For `Cc1ccc(NC2CCCN(C(=O)Cc3nonc3C)C2)cc1C` (stereo not drawn), which “inhibition” value is on record?
Its value is -0.6% (inactive).

Which “inhibition” value does the source give for `CC(=O)c1ccc(NC(=O)Nc2ccc(Br)cc2C)cc1` here?
The value was 1.84% (inactive).

With `CC(=O)c1ccc(N2CCN(C(=S)NCc3ccco3)CC2)cc1` as the molecule, how does the “inhibition” value read?
The value was -2.55% (inactive).

With `O=C1C=C(NNC(=O)c2ccncc2)CC(c2ccccc2)C1` (stereo not drawn) as the molecule, how does the “inhibition” value read?
The value was -1.37% (inactive).

Which “inhibition” value does the source give for `CC(C)CNC(=O)COC(=O)CCC(=O)c1cccs1` here?
Its value is -0.888% (inactive).

With `COc1ccc(Nc2nc(-c3ccccc3)c(C(=O)Nc3cccnc3)s2)cc1` as the molecule, how does the “inhibition” value read?
The value was 8.15% (inactive).

Which “inhibition” value does the source give for `C[C@@H](C(=O)Nc1ccc2ccccc2c1)[C@@H]1C[C@@]1(C)[C@@H](NC(=O)c1cccnc1)c1ccccc1` here?
Its value is -3.26% (inactive).

Which “inhibition” value does the source give for `C/C(=N\NC(=S)NC(C)C)c1ccc(Cl)s1` here?
Its value is -2.05% (inactive).

Which “inhibition” value does the source give for `CSCC[C@H](NC(=O)[C@H](Cc1ccccc1)n1c(=O)[nH]c2ccccc2c1=O)C(=O)N1CCC[C@H]1C(=O)O` here?
The value was -1.26% (inactive).

For `CC(OC(=O)c1cccc(-n2cnnn2)c1)C(=O)Nc1ccc(F)c(F)c1F` (stereo not drawn), which “inhibition” value is on record?
The value was -3.23% (inactive).

With `Cc1ccc(N2C(=O)CC(N3CCN/C3=C3\CC/C(=C\c4ccccc4)C3=O)C2=O)cc1` (stereo not drawn) as the molecule, how does the “inhibition” value read?
The value was -1.31% (inactive).

With `CCN(CC(=O)Nc1c(F)cccc1F)C(=O)c1ccc(-c2ccc(C(C)=O)cc2)o1` as the molecule, how does the “inhibition” value read?
Its value is -2.42% (inactive).

For `Cn1c(SCC(=O)NCCc2ccccc2)ncc(C(=O)Nc2ccc(F)cc2)c1=O`, which “inhibition” value is on record?
The value was -0.414% (inactive).

With `O=C1CC(/C=C/c2ccc(Cl)cc2)=Nc2ccccc2N1` as the molecule, how does the “inhibition” value read?
Its value is -2.63% (inactive).

With `CCN1CCN(C(c2ccccc2)c2nnnn2Cc2ccc3c(c2)OCO3)CC1` (stereo not drawn) as the molecule, how does the “inhibition” value read?
The value was 2.01% (inactive).

Which “inhibition” value does the source give for `COc1cc(C(=O)N/N=C(\Cc2ncc[nH]2)c2ccccc2)cc(OC)c1OC` here?
Its value is 0.667% (inactive).

With `CCCOC(=O)CSC1=C(C#N)C(c2ccccc2Cl)CC(=O)N1` (stereo not drawn) as the molecule, how does the “inhibition” value read?
Its value is -3.31% (inactive).

Which “inhibition” value does the source give for `CN1CCN(C2=Nc3ccccc3Oc3ccc(Cl)cc32)CC1` here?
Its value is 0.247% (inactive).

With `COc1cc(C2NC(=O)NC(C)=C2C(=O)OCC2CCCCC2)ccc1O` (stereo not drawn) as the molecule, how does the “inhibition” value read?
Its value is -0.323% (inactive).

For `COc1ncnc(NS(=O)(=O)c2ccc(N)cc2)c1OC`, which “inhibition” value is on record?
The value was 0.555% (inactive).

With `CCCCCCCCCOC(=O)C1N2C(=O)[C@@H](NC(=O)COc3ccccc3)[C@H]2SC1(C)C` (stereo partly drawn) as the molecule, how does the “inhibition” value read?
The value was -3.41% (inactive).

With `CCCCCOC(=O)C1=C(C)NC(=O)NC1c1ccccc1` (stereo not drawn) as the molecule, how does the “inhibition” value read?
Its value is 0.136% (inactive).

Which “inhibition” value does the source give for `CCOC(=O)Oc1c(OC)cc(C(=O)O[C@@H]2C[C@@H]3CN4CCc5c([nH]c6cc(OC)ccc56)[C@H]4C[C@@H]3[C@H](C(=O)OC)[C@H]2OC)cc1OC` here?
Its value is -2% (inactive).

For `CCCN1CCN(C(=O)CCCn2c(C)c3cnn(-c4ccccc4)c(=O)c3c2C)CC1`, which “inhibition” value is on record?
The value was -2.47% (inactive).

Which “inhibition” value does the source give for `CC(C)c1ccc(C2/C(=C(\O)c3ccc4c(c3)OCCO4)C(=O)C(=O)N2CCN2CCOCC2)cc1` (stereo not drawn) here?
The value was -0.762% (inactive).
